Where “and” joins values, the source holds several entries; their conditions need not be identical. Equal values may be shown once. Results filed as inconclusive are left out. Calls of active or inactive are those of the source. How the source made its calls: active means hit-call score of the fitted dose curve at least 0.9, where 1 is the maximum; inconclusive means response in the unintended direction; inactive means score below 0.9.
Columns and labels:
[1] = biological target: human Vasopressin 1A Receptor (V1A), AVPR1A (gene 552) (UniProt P37288); assay: NVS_GPCR_hV1A: NovaScreen (NVS) G Protein-Coupled Receptor Assay for human Vasopressin 1A Receptor (V1A) (AID 2283284)
Protocol: NVS_GPCR_hV1A is a biochemical, single-readout assay that uses extracted gene-proteins from Human platelets in a cell-free assay. Measurements were taken 1.5 hours after chemical dosing in a 96-well plate.NVS_GPCR_hV1A is one of one assay component(s) measured or calculated from the NVS_GPCR_hV1A assay. It is designed to make measurements of radioligand binding, a form of binding reporter, as detected with scintillation counting signals by Filter-based radiodetection technology.Data from the assay component NVS_GPCR_hV1A was analyzed into 1 assay endpoint. This assay endpoint, NVS_GPCR_hV1A, was analyzed in the positive analysis fitting direction relative to DMSO as the negative control and baseline of activity. Using a type of binding reporter, loss-of-signal activity can be used to understand changes in the binding as they relate to the gene AVPR1A. Furthermore, this assay endpoint can be referred to as a primary readout, because the performed assay has only produced 1 assay endpoint. To generalize the intended target to other relatable targets, this assay endpoint is annotated to the gpcr intended target family, where the subfamily is rhodopsin-like receptor.
Binding assays used specific radioligands (tritiated, iodinated) with non-radioactive competitive displacement ligands in agonist or antagonist protocols (as indicated) and various reference compounds and inhibitors to titrate specific binding to receptors and transporters. Most enzyme assays (CYPs, kinases, phosphatases, proteases, HDACs) used recombinant protein and specific substrates (fluorescence mostly, some colorimetric and radioactive) and inhibitors, followed by a biochemical separation of substrate and product. All assays for the biochemical HTS were initially run in duplicate at a single concentration (10 uM for CYP450 assays and 25 uM for all others). Assay-chemical combinations meeting a pre-defined threshold (e.g., 30% inhibition and other criteria defined below) were then run in singleton concentration-response format with maximum concentration of 20 uM for CYPs and 50 uM for all others. Each assay was run with positive and negative controls, and concurrent controls on every plate. The follow-up (secondary) screen tested active chemical-pairs in concentration series, as well as a few additional assays not tested in the primary screen, some selected negative inactives, and several cases re-run in the concentration series for confirmatory purposes.

[2] = biological target: rat Adrenergic, Alpha 1, Non-selective Receptor (Adra1), Adra1a (gene 29412) (UniProt P43140); assay: NVS_GPCR_rAdra1_NonSelective: NovaScreen (NVS) G Protein-Coupled Receptor Assay for rat Adrenergic, Alpha 1, Non-selective Receptor (Adra1) (AID 2283289)
Method in brief: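 Rat forebrain membranes; radioligand displacement read by filter-based scintillation counting 1 h after dosing. Primary screen in duplicate at 25 uM; hits (e.g. ≥30% inhibition) rerun as concentration–response to 50 uM max. Fitted versus DMSO.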

[3] = biological target: human Orphanin, Opioid Related Nociceptin Receptor 1 (ORL1), OPRL1 (gene 4987) (UniProt P41146); assay: NVS_GPCR_hORL1: NovaScreen (NVS) G Protein-Coupled Receptor Assay for human Orphanin, Opioid Related Nociceptin Receptor 1 (ORL1) (AID 2283283)
Method in brief: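 Filter-based radioligand displacement with receptor extracted from HEK293 cells, read 1 hour after dosing by scintillation counting. Duplicate single-point screen at 25 uM; qualifying chemicals then run in concentration-response to 50 uM, analysed relative to DMSO.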

[4] = biological target: mouse Cholecystokinin, CCK1 Receptor (CCKA), Cckar (gene 12425) (UniProt O08786); assay: NVS_GPCR_mCCKAPeripheral: NovaScreen (NVS) G Protein-Coupled Receptor Assay for mouse Cholecystokinin, CCK1 Receptor (CCKA) (AID 2283285)
Method in brief: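 Radioligand competitive displacement on mouse pancreatic membranes, 2 h incubation; filter-based scintillation counting, loss of signal versus DMSO. Single-concentration screen at 25 uM in duplicate, actives retested in concentration-response up to 50 uM.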

[5] = tested on: 5-hydroxytryptamine receptor 2C (pig); assay: NVS_GPCR_p5HT2C: NovaScreen (NVS) G Protein-Coupled Receptor Assay for pig Serotonin, 5-Hydroxytryptamine Receptor 2C (5HT2C) (AID 2283288)
Method in brief: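 Pig choroid plexus membranes; radioligand competitive binding, filter-based scintillation counting, read 1 h after dosing. Primary screen in duplicate at 25 uM; actives then run as concentration series; loss of signal versus DMSO baseline.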

[6] = biological target: human Opioid Receptor Mu (Opiate Mu), OPRM1 (gene 4988) (UniProt P35372); assay: NVS_GPCR_hOpiate_mu: NovaScreen (NVS) G Protein-Coupled Receptor Assay for human Opioid Receptor Mu (Opiate Mu) (AID 2283290);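 further: hits lower bound tracer signal versus DMSO meaning displacement of the ligand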
Method in brief: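 Radioligand displacement binding on membranes from CHO cells expressing the receptor, 2.5 h after dosing, filter-based scintillation counting; loss of signal vs DMSO baseline. Screened in duplicate at 25 uM, actives then run in concentration series.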

[7] = biological target: guinea pig Bradykinin Receptor B2 (BK2), BDKRB2 (gene 100135486) (UniProt O70526); assay: NVS_GPCR_gBK2: NovaScreen (NVS) G Protein-Coupled Receptor Assay for guinea pig Bradykinin Receptor B2 (BK2) (AID 2283292)
Method in brief: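 Radioligand displacement on guinea pig ileum membranes for 1 h, read by filter-based scintillation counting; loss of signal relative to DMSO. Compounds were screened in duplicate at 25 uM, and those passing the threshold were retested in concentration-response up to 50 uM.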

[8] = biological target: rat Serotonin, 5-Hydroxytryptamine Receptor 1 (5HT1), Non-Selective Binding, Htr1a (gene 24473) (UniProt P19327); assay: NVS_GPCR_r5HT1_NonSelective: NovaScreen (NVS) G Protein-Coupled Receptor Assay for rat Serotonin, 5-Hydroxytryptamine Receptor 1 (5HT1), Non-Selective Binding (AID 2283286)
Method in brief: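 Rat cortical membranes, radioligand displacement, 1 h incubation, read by filter scintillation. Primary screen in duplicate at 25 uM. Hits (e.g. ≥30% inhibition) went to concentration-response up to 50 uM, fitted as loss of binding versus DMSO.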

[9] = tested on: rabbit Platelet Activating Factor Receptor (PAF), gene 100354046; assay: NVS_GPCR_rabPAF: NovaScreen (NVS) G Protein-Coupled Receptor Assay for rabbit Platelet Activating Factor Receptor (PAF) (AID 2283287)
Method in brief: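 Rabbit platelet membrane preparation; radioligand displacement read by filter-based scintillation counting 1 h after dosing, loss of signal versus DMSO. Primary screen in duplicate at 25 uM, actives followed up in concentration series.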

[10] = biological target: human Thromboxane A2 Receptor (TXA2), TBXA2R (gene 6915) (UniProt P21731); assay: NVS_GPCR_hTXA2: NovaScreen (NVS) G Protein-Coupled Receptor Assay for human Thromboxane A2 Receptor (TXA2) (AID 2283282);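 further: actives reduce bound radioligand signal relative to DMSO baseline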
Method in brief: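 Cell-free radioligand binding on membrane protein from human platelets; radioligand displacement read by filter-based scintillation counting after 1 h. Primary screen in duplicate at 25 uM, actives then run in concentration series; loss of signal versus DMSO.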

Sequence of rat Adrenergic, Alpha 1, Non-selective Receptor (Adra1), Adra1a (gene 29412) (P43140 whole entry, looked up): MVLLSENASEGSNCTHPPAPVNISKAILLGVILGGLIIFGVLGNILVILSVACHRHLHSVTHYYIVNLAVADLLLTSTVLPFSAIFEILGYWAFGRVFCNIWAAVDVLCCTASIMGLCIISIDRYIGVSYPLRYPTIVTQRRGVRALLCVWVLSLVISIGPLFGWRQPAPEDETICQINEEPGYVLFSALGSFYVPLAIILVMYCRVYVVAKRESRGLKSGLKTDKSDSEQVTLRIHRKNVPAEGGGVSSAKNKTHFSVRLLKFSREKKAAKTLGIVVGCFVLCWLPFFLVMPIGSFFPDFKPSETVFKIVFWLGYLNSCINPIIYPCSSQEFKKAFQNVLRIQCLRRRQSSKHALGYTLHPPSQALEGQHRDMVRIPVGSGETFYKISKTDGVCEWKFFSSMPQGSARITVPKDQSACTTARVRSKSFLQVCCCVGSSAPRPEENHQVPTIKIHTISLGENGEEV
Sequence of guinea pig Bradykinin Receptor B2 (BK2), BDKRB2 (gene 100135486) (O70526 whole entry, looked up): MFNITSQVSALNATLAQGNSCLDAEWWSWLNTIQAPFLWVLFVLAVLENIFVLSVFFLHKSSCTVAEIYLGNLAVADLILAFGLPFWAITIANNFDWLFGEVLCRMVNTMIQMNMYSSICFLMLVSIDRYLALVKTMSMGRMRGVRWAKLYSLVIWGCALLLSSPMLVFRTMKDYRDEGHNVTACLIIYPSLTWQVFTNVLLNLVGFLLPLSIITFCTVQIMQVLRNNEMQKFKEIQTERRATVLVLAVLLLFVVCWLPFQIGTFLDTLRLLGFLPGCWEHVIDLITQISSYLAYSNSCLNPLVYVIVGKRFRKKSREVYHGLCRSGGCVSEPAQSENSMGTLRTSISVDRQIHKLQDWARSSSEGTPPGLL
Sequence of human Thromboxane A2 Receptor (TXA2), TBXA2R (gene 6915) (P21731 whole entry, looked up): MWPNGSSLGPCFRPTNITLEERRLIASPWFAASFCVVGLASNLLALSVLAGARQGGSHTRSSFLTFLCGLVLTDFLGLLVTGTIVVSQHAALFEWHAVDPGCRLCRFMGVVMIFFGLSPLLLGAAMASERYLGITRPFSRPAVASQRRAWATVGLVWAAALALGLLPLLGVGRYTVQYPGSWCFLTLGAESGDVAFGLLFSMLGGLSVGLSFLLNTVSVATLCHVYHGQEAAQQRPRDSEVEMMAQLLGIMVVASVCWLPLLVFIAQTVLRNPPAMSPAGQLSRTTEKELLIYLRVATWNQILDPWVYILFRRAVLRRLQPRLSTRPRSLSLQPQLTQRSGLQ
Sequence of human Orphanin, Opioid Related Nociceptin Receptor 1 (ORL1), OPRL1 (gene 4987) (P41146 whole entry, looked up): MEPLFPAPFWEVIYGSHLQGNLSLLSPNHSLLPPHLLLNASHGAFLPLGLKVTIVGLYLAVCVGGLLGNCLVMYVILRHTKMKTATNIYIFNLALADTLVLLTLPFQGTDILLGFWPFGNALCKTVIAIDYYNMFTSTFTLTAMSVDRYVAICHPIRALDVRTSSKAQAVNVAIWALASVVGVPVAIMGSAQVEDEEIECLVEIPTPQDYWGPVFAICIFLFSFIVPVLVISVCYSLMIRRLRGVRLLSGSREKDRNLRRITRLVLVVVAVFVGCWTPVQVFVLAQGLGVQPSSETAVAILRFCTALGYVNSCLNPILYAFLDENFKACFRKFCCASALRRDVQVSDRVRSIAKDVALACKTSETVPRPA
Sequence of mouse Cholecystokinin, CCK1 Receptor (CCKA), Cckar (gene 12425) (O08786 whole entry, looked up): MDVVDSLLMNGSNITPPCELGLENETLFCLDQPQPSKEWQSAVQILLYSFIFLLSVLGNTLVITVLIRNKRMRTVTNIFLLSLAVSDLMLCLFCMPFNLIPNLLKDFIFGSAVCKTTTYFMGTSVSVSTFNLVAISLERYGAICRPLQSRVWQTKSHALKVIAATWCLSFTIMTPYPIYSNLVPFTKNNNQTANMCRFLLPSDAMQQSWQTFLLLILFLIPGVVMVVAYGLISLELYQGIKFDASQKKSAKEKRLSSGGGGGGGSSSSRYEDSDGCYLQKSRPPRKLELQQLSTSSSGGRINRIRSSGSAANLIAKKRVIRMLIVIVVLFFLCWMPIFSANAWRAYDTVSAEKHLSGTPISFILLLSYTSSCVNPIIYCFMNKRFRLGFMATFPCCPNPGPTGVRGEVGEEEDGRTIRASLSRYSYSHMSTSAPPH
Sequence of human Opioid Receptor Mu (Opiate Mu), OPRM1 (gene 4988) (P35372 whole entry, looked up): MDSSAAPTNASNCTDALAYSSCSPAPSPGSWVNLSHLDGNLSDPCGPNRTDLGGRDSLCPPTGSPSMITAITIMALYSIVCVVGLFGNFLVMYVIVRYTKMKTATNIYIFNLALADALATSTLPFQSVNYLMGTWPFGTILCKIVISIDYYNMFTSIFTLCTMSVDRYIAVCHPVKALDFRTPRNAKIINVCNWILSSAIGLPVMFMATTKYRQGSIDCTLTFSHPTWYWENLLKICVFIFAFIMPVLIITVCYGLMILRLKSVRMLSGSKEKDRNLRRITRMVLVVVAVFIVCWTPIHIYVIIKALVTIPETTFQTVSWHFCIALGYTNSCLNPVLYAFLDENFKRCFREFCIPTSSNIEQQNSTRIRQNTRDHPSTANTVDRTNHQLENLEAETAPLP
Sequence of rat Serotonin, 5-Hydroxytryptamine Receptor 1 (5HT1), Non-Selective Binding, Htr1a (gene 24473) (P19327 whole entry, looked up): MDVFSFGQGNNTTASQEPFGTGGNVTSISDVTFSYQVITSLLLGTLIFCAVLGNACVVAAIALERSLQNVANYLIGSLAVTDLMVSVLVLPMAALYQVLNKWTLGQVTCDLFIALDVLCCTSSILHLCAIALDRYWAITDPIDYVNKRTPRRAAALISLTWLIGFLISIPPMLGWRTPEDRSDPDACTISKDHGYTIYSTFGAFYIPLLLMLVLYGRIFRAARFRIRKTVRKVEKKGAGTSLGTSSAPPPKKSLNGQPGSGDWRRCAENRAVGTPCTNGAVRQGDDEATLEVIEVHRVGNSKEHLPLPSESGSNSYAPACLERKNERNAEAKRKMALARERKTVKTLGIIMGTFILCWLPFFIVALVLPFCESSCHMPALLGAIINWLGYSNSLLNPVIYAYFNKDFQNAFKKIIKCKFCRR
Sequence of human Vasopressin 1A Receptor (V1A), AVPR1A (gene 552) (P37288 whole entry, looked up): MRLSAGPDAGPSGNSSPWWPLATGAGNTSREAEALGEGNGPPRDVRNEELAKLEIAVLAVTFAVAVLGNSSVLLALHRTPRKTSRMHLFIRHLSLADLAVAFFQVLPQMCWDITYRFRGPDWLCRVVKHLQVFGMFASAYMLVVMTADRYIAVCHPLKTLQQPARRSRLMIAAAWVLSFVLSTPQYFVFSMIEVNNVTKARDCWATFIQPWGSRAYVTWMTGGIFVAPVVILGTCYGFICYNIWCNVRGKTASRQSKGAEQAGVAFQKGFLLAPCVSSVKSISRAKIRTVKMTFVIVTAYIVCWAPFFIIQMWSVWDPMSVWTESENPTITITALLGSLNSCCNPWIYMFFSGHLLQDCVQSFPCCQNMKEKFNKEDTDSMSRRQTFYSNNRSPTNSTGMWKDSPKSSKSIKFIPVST

c1ccc(C[n+]2cccc3ccccc32)cc1
outcome [1]: inactive
AC50 [2]: 11.7 µM (active)

CN(C)c1ccc(C(=C2C=CC(=[N+](C)C)C=C2)c2ccc(N(C)C)cc2)cc1
AC50 [3]: 21.8 µM (active)
AC50 [4]: 10.8 µM (active)
AC50 [5]: 18.5 µM (active)
AC50 [2]: 4.81 µM (active)
AC50 [6]: 2.5 µM (active)
AC50 [7]: 12.3 µM (active)

CC1=CC(=O)/C(=C(/C)O)C(=O)O1
outcome [8]: inactive

CC[C@H](NC(=O)c1cc(F)ccc1NS(=O)(=O)c1cccc2cccnc12)c1ccccc1
outcome [6]: inactive

NCc1cccc(C2CCN(C(=O)c3ccc(C#Cc4ccccc4F)o3)CC2)c1
AC50 [4]: 13.6 µM (active)
AC50 [8]: 4.96 µM (active)
AC50 [9]: 9.21 µM (active)
AC50 [5]: 8.02 µM (active)
AC50 [2]: 21.5 µM (active)
AC50 [6]: 2.56 µM (active)

Clc1ccccc1C(c1ccccc1)(c1ccccc1)n1ccnc1
AC50 [9]: 0.621 µM (active)
outcome [6]: inactive

COc1cc(C(=O)NC2CCN(C)CC2)ccc1Nc1ncc2c(n1)N(C1CCCC1)CC(F)(F)C(=O)N2C
outcome [8]: inactive
AC50 [9]: 0.76 µM (active)
AC50 [5]: 3.34 µM (active)
AC50 [2]: 3.85 µM (active)
AC50 [6]: 17.4 µM (active)
AC50 [7]: 2.81 µM (active)

CO[C@H]1/C=C/O[C@@]2(C)Oc3c(C)c(O)c4c(O)c(c(/C=N/N5CCN(C)CC5)c(O)c4c3C2=O)NC(=O)/C(C)=C\C=C\[C@H](C)[C@H](O)[C@@H](C)[C@@H](O)[C@@H](C)[C@H](OC(C)=O)[C@@H]1C
outcome [10]: inactive

CCCCCCCCOc1ccc(C(=O)c2ccccc2)c(O)c1
AC50 [10]: 25 µM (active)

CCN(CC)C(=O)c1cc(S(=O)(=O)Cc2ccccc2)c(N2CCC(c3ccccc3)CC2)cc1N(CC)CCN(C)C
outcome [10]: inactive
AC50 [9]: 10.2 µM (active)
AC50 [5]: 7.94 µM (active)
AC50 [6]: 10.3 µM (active)

O=C1O[C@H]([C@@H](O)CO)C(O)=C1O
AC50 [10]: 8.76 µM (active)

COc1ccc2cc(S(=O)(=O)N[C@H](CC(=O)N[C@H](Cc3ccc(CN4[C@H](C)CCC[C@@H]4C)cc3)C(=O)N(C)C(C)C)c3ccc4c(c3)OCO4)ccc2c1
AC50 [2]: 15.7 µM (active)
AC50 [6]: 8.69 µM (active)
AC50 [7]: 13.8 µM (active)

Cc1oc2c(NC(=O)c3c(Cl)cccc3Cl)cccc2c1C(C)(C)O
AC50 [9]: 5.98 µM (active)

CC[C@@H]1C[C@H](N(Cc2cc(C(F)(F)F)cc(C(F)(F)F)c2)C(C)=O)c2cc(C(F)(F)F)ccc2N1C(=O)OC(C)C
outcome [8]: inactive
outcome [9]: inactive

CCCCOC(=O)c1ccc(O)cc1
AC50 [5]: 25 µM (active)

Cc1occc1C(=O)Nc1ccc(C(=O)N2CCC(F)(F)/C(=C\C(=O)N3CCC(N4CCCCC4)CC3)c3ccccc32)cc1
AC50 [1]: 0.00237 µM (active)
AC50 [9]: 2.76 µM (active)
outcome [5]: inactive
AC50 [2]: 6.08 µM (active)

O=C1c2ccccc2C(=O)N1CCc1noc(-c2ccc(CN3CCCCCC3)s2)n1
AC50 [9]: 3.11 µM (active)
AC50 [2]: 9.19 µM (active)

O=c1[nH]sc2ccccc12
AC50 [3]: 3.2 µM (active)
AC50 [8]: 40.4 µM (active)
outcome [6]: inactive

Cc1cc(F)ccc1-c1cc(N2CC[C@@H](O)[C@H]2CO)ncc1N(C)C(=O)C(C)(C)c1cc(C(F)(F)F)cc(C(F)(F)F)c1
AC50 [4]: 4.08 µM (active)
AC50 [9]: 1.38 µM (active)
AC50 [2]: 20.4 µM (active)

CCN(Cc1cccc(S(=O)(=O)O)c1)c1ccc(C(=C2C=CC(=[N+](CC)Cc3cccc(S(=O)(=O)O)c3)C=C2)c2ccccc2S(=O)(=O)[O-])cc1
AC50 [10]: 8.17 µM (active)

COc1cccc([C@H](O)C2CCN(CCc3ccc(F)cc3)CC2)c1OC
AC50 [8]: 25 µM (active)
AC50 [6]: 12.6 µM (active)

O=c1c(-c2ccc(O)cc2)coc2cc(O)cc(O)c12
outcome [2]: inactive

CCOC(=O)O[C@H](C)OC(=O)c1ccc2c(c1)cc(C(=O)NC1CCN(C(C)C)CC1)n2Cc1cc(-c2ccc(Cl)s2)on1
AC50 [10]: 23.6 µM (active)
AC50 [3]: 4.46 µM (active)
AC50 [4]: 22.9 µM (active)
AC50 [9]: 17.3 µM (active)
AC50 [5]: 21.3 µM (active)
AC50 [2]: 33.1 µM (active)
AC50 [6]: 2.94 µM (active)

CC/C(=C(/CC)c1ccc(O)cc1)c1ccc(O)cc1
AC50 [10]: 15.3 µM (active)
AC50 [3]: 11.4 µM (active)
AC50 [4]: 12.5 µM (active)
AC50 [5]: 22.1 µM (active)
outcome [2]: inactive
AC50 [6]: 5.64 µM (active) and 4.96 µM (active) and 10.7 µM (active)

CN(C)C(=O)C1(N2CCCCC2)CCN(CC[C@@]2(c3ccc(Cl)c(Cl)c3)CN(C(=O)c3ccccc3)CCO2)CC1
AC50 [3]: 4.88 µM (active)
AC50 [4]: 3.99 µM (active)
outcome [8]: inactive
AC50 [5]: 1.18 µM (active)
AC50 [6]: 1.41 µM (active)
AC50 [7]: 14 µM (active)
